Data from PubChem BioAssay AID588742 (Southern Research Specialized Biocontainment Screening …, 2011).
Among all 1,800 compounds or so, about 410 (23%) were called active. These entries were drawn from the full list. Potency and affinity values are given separately. Unmarked numbers belong to inactive results. How the calls were made is not given here.

experiment: viability of Vero cells under compound – cytotoxicity control for flavivirus capping enzyme inhibitors (AID 588742); conditions: cytotoxicity counter-screen; series mostly up to 40 µM; viability: at the top concentration

| Structure (SMILES) | viability |
| --- | --- |
| CCOc1cc(/C=N/N=C2/NC(=O)C(CC(=O)O)S2)ccc1OCc1ccccc1Cl (stereo unspecified) | 100% |
| COc1ccccc1N1CCN(/N=C/c2cccc(OC)c2O)CC1 | 99.3% |
| CCOc1ccccc1CNc1ccc(O)cc1 | 96.2% |
| Oc1ccc(NCc2ccccc2OCc2ccccc2F)cc1 | 97.6% |
| CCOC(=O)c1c(/N=C/c2cccc([N+](=O)[O-])c2O)sc(C)c1C | 105% |
| COC(=O)C1=CN(c2cccc(C)c2)C=C(C(=O)OC)C1c1cc(OC)c(O)c([N+](=O)[O-])c1 | 96.7% |
| C=CCOC(=O)C1=C(C)N=c2s/c(=C3\C(=O)N(CC(=O)O)c4ccccc43)c(=O)n2C1c1ccc(OC)cc1 (stereo unspecified) | 105% |
| COc1ccc(/C=c2\sc3nc(=O)c(C)nn3c2=O)c(OC)c1 | 100% |
| Cc1ccc(S(=O)(=O)Nn2c(C)ccc2C)cc1 | 97.7% |
| Cc1ccc(C(c2c(O)nc3n(c2=O)CCS3)c2c(O)nc3n(c2=O)CCS3)cc1 | 97.4% |
| NS(=O)(=O)c1ccc(N=Nc2c(O)c(C(=O)O)cc3ccccc23)cc1 | 117% |
| CC(=O)N1c2ccc(S(=O)(=O)N(C)CC(=O)NCc3ccc(C)cc3)cc2CC1C (stereo unspecified) | 89.4% |
| COc1cc(/C=C/c2[nH]c(=O)[nH]c(=O)c2[N+](=O)[O-])cc([N+](=O)[O-])c1O | 92.2% |
| O=C(/C=C/Nc1ccc(S(=O)(=O)Nc2ncccn2)cc1)c1cccs1 | 106% |
| CCCOc1ccc(C(=O)N/N=C/c2ccc(-c3ccc(S(=O)(=O)Nc4ncccn4)cc3)o2)cc1 | 97.5% |
| O=C1NN(c2ccccc2)C(=O)/C1=C/c1ccc(-c2ccc(C(=O)O)cc2)o1 | 108% |
| Nc1nc2ncc(C(=O)c3cc(Cl)cc(Cl)c3O)cc2s1 | 95.3% |
| C=CCn1c(=O)c(CCC(=O)Nc2ccc(N3CCOCC3)cc2)nc2cc(C(F)(F)F)ccc21 | 90.6% |
| CC1(OC(=O)c2ccco2)C(=O)C=C2C=C(C3CC3)OC=C2C1=O (stereo unspecified) | 96.2% |
| C/C(=N/NC(=O)c1cc(O)c(O)c(O)c1)c1ccc([N+](=O)[O-])cc1 | 99.6% |
| O=C(NC1CCCCC1)c1cc2ccccc2cc1O | 94.5% |
| O=C(CCC1CCCC1)NNC(=O)c1cc2ccccc2cc1O | 87.1% |
| Cc1cc(C)c2nc(N3C(=O)C(O)=C(C(=O)c4ccco4)C3c3ccc(O)cc3)sc2c1 (stereo unspecified) | 96.7% |
| O=C(CNS(=O)(=O)c1ccc2ccccc2c1)OCC(=O)c1ccc(Br)s1 | 93.8% |
| O=C(c1ccccc1)c1ccc(OCC(O)CN2CCN(S(=O)(=O)N3CCCCC3)CC2)cc1 (stereo unspecified) | 87.1% |
| CC(C)c1ccc(Nc2ccc(C(=O)O)cc2[N+](=O)[O-])cc1 | 101% |

| Structure (SMILES) | viability |
| --- | --- |
| CCc1nnc(N/N=C/c2ccc(N3CCC(C)CC3)c([N+](=O)[O-])c2)n1N | 89.8% |
| COc1ccc(C2CC(c3ccccc3)=NN2c2ccc(Cl)c(C(=O)O)c2)cc1 (stereo unspecified) | 91.2% |
| O=C(CCN1C(=O)/C(=C\C=C\c2ccccc2)SC1=S)Nc1ccccc1C(=O)O | 95.4% |
| O=C1CCC/C(=N/Nc2ccc(Cl)cc2)C1 | 89.1% |
| COc1cc(C2C(C#N)=C(N)OC3=C2C(=O)CC(C)(C)C3)c([N+](=O)[O-])cc1OC (stereo unspecified) | 108% |
| COc1ccc2c([N+](=O)[O-])c(Cl)[nH]c2c1 | 104% |
| Cc1[nH]c2ccccc2c1C1=CC(=O)C=CC1=O | 89.9% |
| CC(=O)N1CCN(c2ccc(NCc3ccc(Br)o3)cc2)CC1 | 106% |
| Cc1nc2nc(-c3cccs3)cn2nc1C | 95.6% |
| CCCCCCCC1=NN(c2ccc(S(=O)(=O)O)cc2)C(=O)C1N=O (stereo unspecified) | 100% |
| COC(=O)c1ccc(N2NC(=O)/C(=C/c3ccc(OC)c(OC)c3)C2=O)cc1 | 98.2% |
| O=C1NN(c2ccccc2)C(=O)/C1=C\c1cccc(OC(=O)c2cccs2)c1 | 103% |
| Cc1nc2ccccc2c(=O)n1/N=C/c1ccc(O)c(O)c1O | 99.3% |
| COCCNC(=O)Nc1ccc2nc(-c3ccco3)c(-c3ccco3)nc2c1 | 102% |
| Cc1cccc(N/N=C/c2ccc(O)c(O)c2O)c1 | 103% |
| Oc1ccc(/C=N/N2CCOCC2)c(O)c1O | 102% |
| CN=c1scc(C)n1/N=C/c1ccc(O)c(O)c1O | 95.4% |
| C#CCOc1ccc(/C=C2/C(=O)ON=C2C)cc1Cl | 98.1% |
| O=C1CCNc2cc3ccccc3cc21 | 83.9% |
| COc1ccc(C2C(C#N)=C(N)Oc3c2c(C)nn3-c2ccccc2)cc1Cn1nc(C)c([N+](=O)[O-])c1C (stereo unspecified) | 94.7% |
| O=c1[nH]n2c(=O)c3c([nH]c2c1N=Nc1cccc(C(F)(F)F)c1)CCCC3 | 101% [at 20 µM] |
| O=c1oc2ccccc2c(O)c1/C=C1\C=Nc2ccccc21 | 91.5% |
| CCOc1ccc(N2C(=O)C(Cl)=C(N3CCOCC3)C2=O)cc1 | 98.1% |
| COC(=O)c1c(C)c2c(C)cc3ccccn3c-2c1C(=O)OC | 101% |
| Cc1c(CCC(=O)O)c(=O)oc2c(C)c(OCc3cc4c(cc3Cl)OCO4)ccc12 | 94.4% |
